Measurements reported in PubChem BioAssay (NCI).
About 83,000 compounds went through this panel and 20% of them were active in at least one assay; those are over-represented in the sample as a whole.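 Single-dose data. Exposure time 48 hours. Values below 10 considered active.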 A number with no mark means an inactive call. Active and inactive are the calls of the source.

Test system: MCF7 breast
Experiment: NCI-60 one-dose screen, 48 h (100 = growth as untreated, 0 = no growth, -100 = all killed)
Settings: 10 µM unless noted
Method: Growth inhibition of the MCF7 human tumor cell line is measured as a screen for anti-cancer activity. Cells are grown in 96 well plates and exposed to the test compound for 48 hours. Compounds are tested at a single concentration, which is 10^-5 M for most compounds. The reported endpoint is percent growth (GI% or GIPRCNT), where numbers from 0 - 100% represent growth inhibition, and numbers from -100% - 0 represent cell death. For example, a value of 40 represents 60% growth inhibition. A value of 0 means no net growth occurred over the course of the experiment. A value of -40 indicates 40% of cells at the beginning of the experiment died by the end of the experiment. A value of -100 means all cells are dead at the end of the experiment.
NCI-60 Human Tumor Cell Lines Screen was performed using the standard one-dose NCI protocol, which is described in more detail at https://dtp.cancer.gov/discovery_development/nci-60/default.htm.
Compounds with GIPRCNT values below 10 were considered active. Activity score was based on GIPRCNT using the following formula: […]
Score is 0 for GIPRCNT values of 100 or above, 50 for GIPRCNT values of 0, and 100 for GIPRCNT values of -100.

SMILES | growth
NS(=O)(=O)c1ccc(Nc2nc(N/N=C/C=C/c3ccccc3)nc(Nc3ccccc3)n2)cc1 | 16%
OCC(Nc1ncnc2ccc(-c3cnc4cnccn34)cc12)c1ccccc1 (stereo not given) | 60.9%
C/C(=N\NC(N)=S)c1nnn(-c2ccc([N+](=O)[O-])cc2)c1C | 91.9%
CCN(CC)c1ccc(/C=N/NC(=O)c2ccc(NS(C)(=O)=O)cc2)c(O)c1 | 6.08% (active)
Clc1ccc(CSc2nnc(-c3ccc(Cl)cc3)n2-c2ccccc2)cc1 | 84.5%
COc1ccc2c(c1)c(-c1nc(N)nnc1-c1c[nH]c3ccccc13)cn2C | 15%
O=C(CCCCCCNC(=O)C(O)(O)C(F)(F)F)Nc1ncc(-c2ccccc2)s1 | 11.7%
CCCCCCNC(=O)Oc1ccc(/C(=C(/C)c2ccc(Cl)cc2)c2ccc(OCCN3CCCCCC3)cc2)cc1 | 15.7%
C1=CC(c2nn3c(-c4ccccc4)nnc3s2)=Cc2ccccc2O1 | 30.7%
Oc1[nH]c2ccc(Cl)cc2c1N=Nc1nc(N=Nc2c(O)[nH]c3ccc(Cl)cc23)nc(N2CCCCC2)n1 | 51.7%
Cn1c(SCC(=O)c2ccc(Br)cc2)nc2ccccc2c1=O | 51.7%
Cc1ccc(-c2nc(SCC(=O)c3ccccc3)nc(Nc3ccc(S(N)(=O)=O)cc3)c2C#N)cc1 | 65.1%
O=C1Nc2ccc(F)cc2/C1=C\C(=O)c1ccc(NS(=O)(=O)c2ccccc2)cc1 | 22.5%
CC1=C(C)C(=O)C(Nc2cccc(C(F)(F)F)c2)=C(Br)C1=O | 52.3%
CCc1cc(OC(=O)N2CCC(N3CCCCC3)CC2)ccc1Nc1cc(-c2ccc(-n3cccn3)cc2)[nH]n1 | 6.81% (active)
COC(=O)c1cccc(NC2=CC(=O)C(C)=C(C)C2=O)c1 | 71.3%
O=C1C(SCc2ccccc2)=C(Cl)CN1c1ccccc1 | 40.6%
O=C(/C=C/C=C/c1csc(Br)n1)NO | 84.2%
Cn1cc(-c2nn3cc(-c4ccncc4)nc3s2)c2cc(F)ccc21 | 18.2%
O=c1c2cc(-c3ccc(F)cc3F)ccc2n(O)c(=O)n1-c1cccc(C(F)(F)F)c1 | 1.33% (active)

SMILES | growth
C#CCN(C)CCCOc1ccc(NCc2ccc(C(=O)NO)cc2)cc1Cl | 18%
O=S(=O)(Oc1ccc(-c2cn3ccoc3n2)cc1)c1cccc(C(F)(F)F)c1 | 89.5%
Cc1cc(C)cc(NC2=C(Cl)C(=O)c3nc(C)ccc3C2=O)c1 | -44.4% (active)
CN1CCN(c2ccc(Nc3nc(NCCCNS(=O)(=O)c4ccc(Cl)cc4)c4sccc4n3)cc2)CC1 | 20%
Cc1[nH]c(C(=O)Nc2ccccc2OCc2cccc(C(=O)NC3CCCNC3)c2)c(Cl)c1Cl (stereo not given) | -77.8% (active)
O=C(/C=C/c1cccc(F)c1)c1cccc(OCCCCOc2cccc(C(=O)/C=C/c3cccc(F)c3)c2)c1 | 54.6%
Cc1ccc(NC(=O)Nc2nc3ccc([N+](=O)[O-])cc3s2)cc1 | 2.35% (active)
CCCCSC1=C(Cl)CN(c2ccccc2)C1=O | 51.5%
Cc1[nH]c(C(=O)Nc2ccccc2OCc2cccc(C(=O)NC3CCNC3)c2)c(Cl)c1Cl (stereo not given) | -73.9% (active)
COc1ccc(C(C)=C(c2ccc(OCCN(C)C)cc2)c2ccc(OCCN(C)C)cc2)cc1 | -67.6% (active)
CC1=C(C)C(=O)C(Nc2ccc(C)c(C)c2)=C(Br)C1=O | 64.2%
CCS(=O)(=O)Nc1ccc(C(=O)CC2(O)C(=O)Nc3ccccc32)cc1 (stereo not given) | 92.3%
Cc1ccc2c(n1)C(=O)C(Cl)=C(Nc1cccc(C(=O)OC(C)(C)C)c1)C2=O | 53.3%
CNC(=O)Nc1ccc(Nc2cc(-c3ccc(-n4cccn4)cc3)[nH]n2)c(C)c1 | 81.2%
C#CCOc1cccc(-c2nc(N)nc(Nc3ccccc3SSc3ccccc3Nc3nc(N)nc(-c4cccc(OCC#C)c4)n3)n2)c1 | 61.2%
C#C[C@]1(O)CC[C@H]2[C@@H]3CC=C4c5sc(Nc6ccc(C)cn6)nc5CC[C@]4(C)[C@H]3CC[C@@]21C | -68.9% (active)
C=C(C=O)[C@@H]1CC[C@]2(C(=O)O)CC[C@]3(C)C(CC[C@@H]4[C@@](C)(CCC#N)[C@H](C(=C)C=O)CC[C@]43C)[C@@H]12 (stereo not given in full) | 14.3%
CC(Nc1ncnc2ccc(-c3cnc4cnccn34)cc12)c1ccccc1 (stereo not given) | 33.5%
O=C(/C=C/c1csc(Br)n1)NO | 24.6%
Brc1ccc(-c2cc(-c3ccc4c(c3)OC=CO4)n[nH]2)s1 | 20.7%
